# Compound activity (PubChem BioAssay)
# MCF10A rerep: inducers of DNA re-replication in MCF 10A breast cells. MCF 10A DNA re-replication, Hoechst nuclear intensity, 48 h. Potency, µM (series often up to 46.1 µM), inactives show top-dose activity, positive = re-replication, most hits filed as activators. actives 2.9% (n = 350,000); also: % of control where 0% means no effect; nearly all actives have a fitted effect of over 50% in size
# KB-V1 cytotox: kills drug-selected multidrug resistant KB-V1 cells; KB-V1 MDR cells viability, CellTiter-Glo, 72 h; actives 3.4% (n = 400,000); Potency, µM (top dose mostly 46.1 µM), actives largely listed as cytotoxic; also: % is scaled to controls: 0 for no effect and ±100 for the full control effect; nearly all actives have a fitted effect of over 60% in size
#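 In this primary screen, KB-V1 cells overexpressing P-gp are incubated with library compounds (lowest to highest concentration) for 72 h at 37 degrees C before a luminescent ATP viability read.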
# RGS4 inh: inhibitors of human regulator of G protein signaling 4; Potency, µM (doses to about 114 µM), for the others: top-dose activity change, negative = inhibition, usual class: inhibitors; Transcreener GDP fluorescence polarization, RGS4-accelerated GTP hydrolysis; actives 0.039% (n = 390,000); P49798; also: % is scaled to controls: 0 for no effect and ±100 for the full control effect; nearly all actives have a fitted effect of over 75% in size
# Target sequence (P49798 whole entry, looked up): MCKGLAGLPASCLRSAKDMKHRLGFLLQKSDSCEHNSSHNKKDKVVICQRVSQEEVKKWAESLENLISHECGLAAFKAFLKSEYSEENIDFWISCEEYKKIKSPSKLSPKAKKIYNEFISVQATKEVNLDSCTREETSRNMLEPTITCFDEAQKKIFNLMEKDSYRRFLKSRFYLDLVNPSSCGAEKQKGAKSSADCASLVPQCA
#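 MLSMR compounds (23 nl, pin-transferred) preincubated 10 min at room temperature with a 500nM (2x) first reagent, then RGS4 at 900nM (2x) plus Transcreener GDP mix added; fluorescence polarization (620/688 nm) read before and after 90 min at 30 °C.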
# KB-3-1 tox: kills parental KB-3-1 adenocarcinoma cells | KB-3-1 viability, CellTiter-Glo ATP luminescence, 72 h | Potency, µM (series often up to 46.1 µM), most hits filed as cytotoxic | actives 1.4% (n = 400,000) | AID 1347075; also: % is scaled to controls: 0 for no effect and ±100 for the full control effect; nearly all actives have a fitted effect of over 60% in size
#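 Using CellTiter-Glo luminescence, growth of non-resistant KB-3-1 adenocarcinoma cells is assessed 72 h after pin-tool compound addition at 37 °C. Normalized responses across the concentration series yield fitted curves.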
# SW480 rerep: inducers of DNA re-replication in SW480 colon cancer cells | SW480 DNA re-replication, Hoechst DNA content imaging, 48 h | Potency, µM (doses to about 46.1 µM), for the others: at the top dose re-replication activation, usual class: activators | actives 1.8% (n = 340,000) | AID 624297; also: % of control where 0% means no effect; nearly all actives have a fitted effect of over 55% in size
#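 DNA re-replication was detected as more nuclei of elevated Hoechst intensity after 48 hr exposure to compound (23 nL pinned per well of 250 cells).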
# TSG101-PTAP inh: blocks PTAP/TSG101 interaction to inhibit HIV-1 budding; Q99816; Fluorescence polarization, FITC-PTAP peptide / Tsg101 binding; Potency, µM (highest dose often 115 µM), for the others: at the top dose activity change, negative = inhibition, hits mostly inhibitors; 340,000 tested, under 10 active; AID 493005; active = well fitted inhibition curve with a large enough effect in the main read-out, with a control signal flat, not every such curve was filed as active; inconclusive = small, poorly fitted or top-dose-only effect, or effect the other way, or a change in a side signal; inactive = no such curve, though single readings can be large or run the other way; also: % of control where 0% means no effect
# Target sequence (Q99816 whole entry, looked up): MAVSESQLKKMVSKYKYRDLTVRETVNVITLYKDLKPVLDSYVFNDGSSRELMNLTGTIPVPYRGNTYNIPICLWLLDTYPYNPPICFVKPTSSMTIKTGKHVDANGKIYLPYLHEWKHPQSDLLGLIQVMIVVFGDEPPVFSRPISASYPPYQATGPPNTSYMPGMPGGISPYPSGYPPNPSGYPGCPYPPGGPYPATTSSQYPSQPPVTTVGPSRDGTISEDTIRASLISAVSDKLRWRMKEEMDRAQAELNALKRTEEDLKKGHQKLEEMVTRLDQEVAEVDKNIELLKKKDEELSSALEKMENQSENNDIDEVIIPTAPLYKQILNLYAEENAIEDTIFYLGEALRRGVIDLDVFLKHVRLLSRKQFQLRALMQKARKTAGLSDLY
#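 FP read-out: FITC-PTAP peptide, 50 nM final, binding Tsg101 binding domain, 10 uM final; 20 min, r.t.; 10 mM HEPES pH 7.5, 0.15 M NaCl, 0.01% Tween 20, 3 mM EDTA, 0.1 mM TCEP.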
# * = called active by the depositor; i = inactive; ? = inconclusive; / = no result shown; [ ] = dose if it differs, or a comment. Compounds with a hit are over-represented: about 6.6% of the library has one in this group of screens. Unless noted, calls follow the shape of the dose curve; as a rule, active = well fitted curve in the direction sought with a large enough effect; inconclusive = small, poorly fitted or top-dose-only effect, or another doubt; inactive = no such curve, though single readings can be large; an effect the other way counts as inactive or inconclusive. Potency is read from the fitted curve at half-maximal effect.
SMILES,MCF10A rerep,KB-V1 cytotox,RGS4 inh,KB-3-1 tox,SW480 rerep,TSG101-PTAP inh
Cc1ccc(Nc2ccc(NCc3ccccc3)nn2)cc1C,8.0%,?,1.0%,i,-4.0%,-3.4%
Cc1ccc(NC(=O)Cn2c(=O)n(CC3CCC(C(=O)NC(C)C)CC3)c(=O)c3sccc32)cc1 (stereo not given),/,i,-10.9%,i,/,/
O=S(=O)(Nc1nc2ccccc2nc1Nc1ccc2c(c1)OCO2)c1ccc(F)cc1,10.7%,5.8µM*,15.3%,?,2.4%,-0.2%
CCn1c(C)cc(/C=C2\NC(=O)N(Cc3ccc(Cl)cc3)C2=O)c1C,?,i,-2.6%,i,14.1µM*,-1.5%
O=C(NC1CCCCC1)C(c1ccccc1)N(C(=O)c1cccs1)c1ccc2c(c1)OCO2 (stereo not given),-5.9%,?,-13.0%,i,1.3µM*,-6.9%
Cc1ccc(C)c(Oc2ncnc(N)c2[N+](=O)[O-])c1,4.9%,i,-8.3%,i,-0.8%,1.6%
Oc1c(C(Nc2cccnc2)c2ccccc2F)ccc2cccnc12 (stereo not given),/,i,/,i,/,/
COc1cccc(OC)c1C(=O)Nc1cc(C)nn1-c1nc2ccccc2[nH]1,?,3.26µM*,-7.3%,14.6µM*,?,-8.3%
COc1ccc(C(C(=O)NC2CCCCC2)N(C(=O)c2cccs2)c2ccc3c(c2)OCO3)cc1 (stereo not given),?,i,10.8%,i,4.3%,-0.5%
CC(=O)Nc1cccc(-c2ccnc3c2CC(C(=O)NCc2ccc(F)c(F)c2)O3)c1 (stereo not given),/,?,/,7.31µM*,/,/
O=C(Nc1ccccc1)c1ccc(-n2nncc2-c2ccccc2)cc1,/,i,4.8%,i,/,/
O=C(Nc1cc(Cl)ccc1O)c1snnc1-c1ccccc1,?,8.2µM*,-45.8%,18.4µM*,0.8%,-4.7%
Cc1ccc(CNC(=O)C(=O)NCC2CCCN2S(=O)(=O)c2cc(C)ccc2C)cc1 (stereo not given),-17.1%,i,5.0%,i,?,-4.3%
CC1(C)N=C(SCC(=O)Nc2ccccc2)C(c2ccc(Cl)cc2)=N1,?,?,11.0%,i,-3.0%,-0.7%
COC(=O)Nc1ccc(S(=O)(=O)N2CCCCCC2)cc1,?,18.4µM*,-18.3%,i,19.4%,-8.2%
O=C(CN1CCCN(Cc2ccccc2F)S1(=O)=O)Nc1ccc(F)c(Cl)c1,/,i,10.8%,i,/,/
O=C(CC(=O)c1cc(Cl)ccc1O)c1ccccc1,20.6µM*,?,-13.7%,?,?,-3.3%
CCCCCc1ccc(OCCCC[n+]2ccccc2)c(CCCCC)c1,23.1µM*,?,-17.9%,?,?,-0.9%
NC(=S)N/N=C/c1c(O)ccc2ccccc12,?,?,-23.6%,1.64µM*,?,-0.5%
CCC(c1nnnn1CCOC)N(Cc1ccc(C)cc1)Cc1cc2cc(OC)ccc2[nH]c1=O (stereo not given),0.5%,23.1µM*,-22.8%,?,-5.6%,0.7%
CCOC(=O)N/N=C/c1cn(CCCOc2ccccc2)c2ccccc12,12.1%,?,-0.7%,i,?,-1.4%
CCOC(=O)Cn1c(=O)n(C2CCCCC2)c2nc(-c3cccc(C)c3)nc(C(N)=O)c21,/,i,-20.6%,i,/,/
CN(C)S(=O)(=O)c1cccc(C(=O)Nc2ccccc2[N+](=O)[O-])c1,?,i,-5.3%,i,?,0.3%
CCn1c(=O)c(C(=O)NNS(=O)(=O)c2ccc(Cl)cc2)c(O)c2ccccc21,?,14.6µM*,-25.4%,i,-8.2%,0.0%
CCOC(=O)c1c(NC(=O)CC(C)C)sc(C(C)=O)c1C,18.2%,i,9.8%,i,0.4%,-5.5%
SMILES,MCF10A rerep,KB-V1 cytotox,RGS4 inh,KB-3-1 tox,SW480 rerep,TSG101-PTAP inh
O=C(CSc1nnc(-c2ccccc2Br)n1-c1ccccc1)c1ccc(F)cc1,/,18.4µM*,-26.6%,?,/,/
O=C(NC1CCCCCC1)c1cccc(COCC(F)(F)F)c1,-2.3%,23.1µM*,6.0%,i,-4.2%,-1.9%
N#Cc1ccc(CN2C(=O)c3ccccc3Sc3ccc(C(=O)OCc4ccco4)cc32)cc1,/,?,-11.1%,i,/,/
Cc1csc(SCCn2c(N3CCN(c4ccccc4)CC3)nc3c2c(=O)[nH]c(=O)n3C)n1,?,20.6µM*,-11.2%,i,-4.7%,-3.6%
CC1CN(c2nc3c(c(=O)[nH]c(=O)n3C)n2Cc2ccccc2F)CC(C)O1 (stereo not given),-0.2%,18.4µM*,4.5%,i,-6.4%,-4.2%
Clc1ccc(Nc2ccc(NCc3ccccc3)nn2)cc1,?,16.4µM*,1.5%,i,16.4µM*,-4.5%
COc1ccc2c(c1)OC[C@H]1[C@H]2N2C(=O)c3ccccc3NC(=O)[C@@]2(C)[C@H]1c1ccccc1,83.4%,?,-11.7%,20.6µM*,?,-2.1%
O=C(Nc1ccccc1)Nc1nnc(CSCc2ccccc2Cl)s1,14.6µM*,?,-4.1%,i,/,-0.1%
Cc1cc(C)cc(C(=O)C[n+]2cccc(Br)c2)c1,/,i,/,i,/,/
CCOC(=O)N=Nc1c(O)n(CC(=O)OC)c2ccccc12,17.6%,i,28.5%,i,0.5%,-2.4%
CNC(=S)NN=C(C)CCCC(C)=NNC(=S)NC,0.9%,i,-29.2%,?,0.411µM*,-4.1%
Cc1nn(Cc2ccccc2Cl)c2sc(C(=O)Nc3nccs3)cc12,13.5%,i,-28.3%,i,3.3%,1.3%
COc1ccc(C=NNc2ccc([N+](=O)[O-])cn2)cc1,-19.1%,i,-0.6%,i,4.0%,1.2%
Cc1nc2c(c(C)c1CCC(=O)Nc1ccc(F)cc1)c(=O)n(C)c(=O)n2C,/,i,7.7%,i,/,/
C/C(=N\Nc1ccccc1)c1cccc(N)c1,7.0%,i,-39.0%,i,3.9%,-9.0%
CCCc1nc2ccccc2c(C(=O)OCC(=O)NCc2ccc3c(c2)OCO3)c1CC,18.4µM*,i,8.1%,?,9.5%,-8.2%
Cc1ccc(N2NC(=O)/C(=C\c3cc4c(cc3[N+](=O)[O-])OCO4)C2=O)cc1C,18.4µM*,i,-10.4%,?,0.2%,-1.8%
O=C(CCCn1c(=O)c2ccccc2n(Cc2ccccc2)c1=O)NCc1ccco1,?,?,8.8%,?,7.1%,-3.8%
CCOC(=O)/C(=C\c1ccc(N2CCC(c3ccccc3)=N2)cc1)C(C)=O,1.46µM*,/,-26.4%,/,1.46µM*,?
CCCCc1ccc(-n2nc3cc(C)c(NC(=O)c4ccc(C#N)cc4F)cc3n2)cc1,/,?,-6.8%,i,/,/
